High-throughput results as filed in PubChem.
Compounds with a hit are over-represented: about 2.8% of the library has one in this group of screens.
PAFAH1B3 inh – blocks human PAF acetylhydrolase 1B catalytic subunit 3; Q15102; recombinant PAFAH1B3, FP-rhodamine probe, fluorescence polarization; inhibition, % at 3.39 µM; 340,000 tested, 0.28% active; AID 492972;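 active = inhibition above the screen-wide average of all tested compounds plus 3 SD, cut at about 25% in these data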;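 also: 0% = enzyme with DMSO only and 100% = wells lacking PAFAH1B3 protein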
PAFAH1B2 FP inh – blocks human PAF acetylhydrolase 1b catalytic subunit 2 | recombinant PAFAH1B2, FP-rhodamine activity probe, fluorescence polarization | inhibition, % at 3.39 µM | 340,000 tested, 1.2% active;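 active = inhibition above the mean of all tested compounds plus 3 SD, cut at about 24% in these data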;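 also: 0% = enzyme with DMSO and 100% = wells lacking PAFAH1B2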
Fam108B counter – blocks mouse Fam108B hydrolase in RBBP9 counter-screen. recombinant Fam108B, FP-Rh probe fluorescence polarization. AID 1947. 300,000 tested, 0.33% active. inhibition, % at 9.51 µM;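 active = inhibition above the screen mean inhibition plus 3 SD, computed separately per campaign, cut at about 18% in these data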;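 also: inhibitors lower polarization as less probe binds the enzyme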
PAFAH2 inh – inhibitors of human PAFAH2; recombinant PAFAH2, FP-rhodamine activity probe, fluorescence polarization; 340,000 tested, 0.99% active; inhibition, % at 3.39 µM; Q99487;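 active = inhibition above the mean over all tested compounds plus 3 SD, cut at about 30% in these data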;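 also: inhibitors block probe labeling of enzyme so polarization drops; 0% = enzyme with DMSO and 100% = wells lacking PAFAH2 protein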
pPAFAH FP inh – inhibitors of human plasma PAF acetylhydrolase (pPAFAH) | Q13093 | recombinant pPAFAH, FP-rhodamine probe fluorescence polarization | inhibition, % at 3.39 µM | 330,000 tested, 1.5% active;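 active = inhibition above the mean inhibition across the screen plus 3 SD, cut at about 25% in these data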;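 also: inhibitors block binding of the rhodamine activity-based probe so polarization drops; 0% = enzyme with DMSO and 100% = wells lacking pPAFAH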
Target sequence (Q13093 whole entry, looked up): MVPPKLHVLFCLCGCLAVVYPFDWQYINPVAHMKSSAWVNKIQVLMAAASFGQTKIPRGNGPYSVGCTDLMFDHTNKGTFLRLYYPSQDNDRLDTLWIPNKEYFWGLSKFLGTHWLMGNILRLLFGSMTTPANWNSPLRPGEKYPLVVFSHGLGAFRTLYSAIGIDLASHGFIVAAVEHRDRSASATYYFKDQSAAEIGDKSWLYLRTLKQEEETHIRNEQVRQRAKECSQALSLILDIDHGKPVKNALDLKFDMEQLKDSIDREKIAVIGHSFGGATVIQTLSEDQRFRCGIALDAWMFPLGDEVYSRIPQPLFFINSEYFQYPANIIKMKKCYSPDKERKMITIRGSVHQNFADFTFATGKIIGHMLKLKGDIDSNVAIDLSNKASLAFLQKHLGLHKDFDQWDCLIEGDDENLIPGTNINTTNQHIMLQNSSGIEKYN
PME-1 primary – PME-1 (human) inhibition. 320,000 tested, 0.53% active. recombinant PME-1, FP-Rh probe fluorescence polarization. AID 2130. inhibition, % at 5.9 µM;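 active = inhibition above the campaign mean of all compounds plus 3 SD, cut at about 26% in these data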;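 also: competitive labeling of PME-1 active site by serine hydrolase directed probe; 0% = PME-1 with DMSO and 100% = wells lacking PME-1 enzyme; inhibitors block probe labeling so polarization falls and inhibition rises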
pPAFAH FP conf – confirmation of human plasma PAF acetylhydrolase (pPAFAH) inhibitors | AID 463230 | inhibition, % at 3.39 µM | 2,300 tested, 72% active | shares compounds with pPAFAH FP inh | recombinant pPAFAH, FP-Rh probe fluorescence polarization;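 active = mean inhibition of the triplicate above the hit cutoff set for the earlier primary screen, cut at about 25% in these data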;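 also: 0% = enzyme with DMSO and 100% = wells lacking pPAFAH enzyme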
* = called active by the depositor; . = no result given.

SMILES	PAFAH1B3 inh	PAFAH1B2 FP inh	Fam108B counter	PAFAH2 inh	pPAFAH FP inh	PME-1 primary	pPAFAH FP conf
CCNc1ccc(Br)cc(C(=O)/C=C/c2ccc(Cl)cc2Cl)c1=O	16	3	1	33*	66*	23	34*
Cc1csc(=Nc2ccc(S(=O)(=O)N3CCOCC3)cc2)n1Cc1ccco1	7	3	0	-2	46*	-1	10
O=C(CCN1C(=O)/C(=C/c2ccco2)SC1=S)Nc1ccc(C(=O)O)c(O)c1	10	6	11	7	40*	-25	18
O=C(OCC(=O)c1ccc(Cl)s1)c1ccccn1	3	-2	0	0	6	3	.
CC(=O)c1sc(C(C)(C)C)cc1NC(=O)CCC(=O)O	2	6	-1	2	1	-4	.
COc1ccc(C2CC(c3cccc(F)c3)=NN2c2ccc(S(N)(=O)=O)cc2)cc1 (configuration not stated)	10	2	.	-4	15	.	.
CC(=O)N1C(c2ccccc2)CC(=O)OC1c1ccc2c(c1)OCO2 (configuration not stated)	-1	-4	3	1	-4	-2	.
CCN1C(=NCCOC)N[C@@H](c2ccccc2)[C@H](C(=O)OC)[C@H]1C	3	11	.	2	8	.	.
C=CCSC1=N/C(=C\C=C\c2ccco2)C(=O)S1	13	6	16	33*	61*	2	18
COc1ccc(C2c3sc(=O)[nH]c3SC3C4CCC(C4)C23)cc1OC (configuration not stated)	4	20	9	12	8	1	.
C#CCNc1cc(-c2ccccc2)nc2ncnn12	5	3	0	-31	3	-4	.
Cc1ccnc(Nc2nc(-c3ccc(O)c(O)c3)cs2)c1	18	3	7	-8	41*	26	30*
CN(c1ccccc1)S(=O)(=O)c1cccc(C(=O)NCCc2ccc(O)c(O)c2)c1	7	1	-1	8	37*	4	43*
CN(CC(=O)Nc1ccc(F)cc1)C(=O)CN1C(=O)c2cccc([N+](=O)[O-])c2C1=O	12	3	.	7	-2	-1	.
Cc1noc(C)c1C(=O)Nc1sc(C)c(-c2ccccc2)c1C#N	2	9	1	-3	3	2	.
CCn1c(SCC(=O)Nc2oc(-c3ccccc3)c(-c3ccccc3)c2C#N)nnc1-c1ccncc1	1	23	1	9	9	0	.
CCOC(=O)c1cc(C#N)c(SCC(=O)OC)[nH]c1=O	5	3	-2	-6	35*	8	1
Oc1ccccc1Cc1c(O)ccc2ccccc12	8	6	-4	0	7	-1	.
Cc1cc(-c2ccccc2)n(-c2ccc(C(=O)N3CCN(c4ncccn4)CC3)cc2)n1	8	-2	-2	-3	36*	-3	22
Cc1cnc(C(=O)OC(C)C(=O)Nc2ccccc2-c2ccccc2)cn1 (configuration not stated)	9	4	0	-3	3	-1	.
CC(=O)c1c(C)[nH]c(C2=NNC(=NCc3ccccc3)SC2)c1C	5	10	7	-1	6	0	.
CNc1ccc(Br)cc(C(=O)/C=C/c2cc(OC)ccc2OC)c1=O	18	1	8	27	38*	18	24
CCOC(=O)C1CCN(C(=O)Nc2ccc3c(c2)nc(C)n3C)CC1	10	4	-4	-8	-1	4	.
CCCCOc1ccc(-c2cc(C(=O)NNC(=S)NCC)c3ccccc3n2)cc1	12	1	5	0	42*	1	51*
O=C(COC(=O)/C=C/c1ccc(C(F)(F)F)cc1)NC1CC1	5	3	1	18	-1	0	.
SMILES	PAFAH1B3 inh	PAFAH1B2 FP inh	Fam108B counter	PAFAH2 inh	pPAFAH FP inh	PME-1 primary	pPAFAH FP conf
COc1ccccc1NC(=O)Nc1ccc(C(N)=O)cc1	0	2	2	-1	42*	1	-1
O=C(NCc1ccc(OC(F)(F)F)cc1)C1CC(c2c(Cl)cccc2Cl)=NO1 (configuration not stated)	2	10	0	-8	38*	-3	22
CCCNc1c(F)c(F)c2c(C)c3ccccc3nc2c1F	12	6	11	20	35*	9	20
O=C(COC(=O)c1c2c(nc3ccccc13)/C(=C/c1cccc([N+](=O)[O-])c1)CCC2)NC1CCS(=O)(=O)C1 (configuration not stated)	-8	-2	-5	-15	38*	-15	44*
COc1ccc(CCNC(=O)c2cc(-c3ccco3)nc3ccccc23)cc1	.	.	4	.	36*	3	15
CCOc1ccccc1C(=O)NCC(=O)OCC(=O)c1c(N)n(C)c(=O)n(C)c1=O	6	1	.	7	5	.	.
COCc1ccc(-c2c(-c3ccc(OC)cc3)oc(=O)c3cc(OC)c(OC)cc23)cc1	-12	-4	.	-4	4	.	.
O=C(CCN1C(=O)/C(=C\c2ccco2)SC1=S)Nc1ccc(C(=O)O)c(O)c1	11	1	9	16	49*	-33	15
O=C1C=C(c2ccc(F)cc2OCc2ccccc2)C[C@@H](c2ccc(F)cc2)C1	3	-3	.	-2	-4	0	.
Cc1nc(Nc2ccc(C(=O)O)cc2)nc(Nc2ccc(C(=O)O)cc2)c1[N+](=O)[O-]	8	12	3	8	9	-5	.
CCOc1ccccc1N1CCN(C(=O)CCNS(=O)(=O)c2ccccc2F)CC1	10	5	3	0	1	6	.
CN(CC(=O)Nc1ccc(C(N)=O)cc1)CC(=O)Nc1ccccc1Br	7	-2	-3	-8	59*	-1	4
O=C(C1CCC(Cn2c(=S)[nH]c3ccccc3c2=O)CC1)N1CCN(c2ccccc2)CC1 (configuration not stated)	5	0	-6	-9	0	-11	.
COC(=O)c1ccc(-n2c(C)cc(/C=N/Nc3nc(C)cc(=O)[nH]3)c2C)cc1	7	1	6	4	67*	9	89*
COc1cc(/C=N/NC(=O)c2ccc(-c3ccccc3)cc2)cc(OC)c1OC	2	7	6	-8	8	3	.
O=C(NC1CCCC1)c1ccc2nc(-c3ccco3)c(-c3ccco3)nc2c1	14	16	18	38*	68*	10	34*
Cc1cc(C)n(Cc2ccc(C(=O)N/N=C/c3ccc(-c4ccc([N+](=O)[O-])cc4)o3)o2)n1	5	-2	6	38*	52*	1	47*
CCOC(=O)N1CCN(S(=O)(=O)c2ccc(C(=O)NNc3nc4ccc(Cl)cc4s3)cc2)CC1	1	0	-1	10	38*	-3	39*
C=CCOc1c(Br)cc(C2C3=C(CCCC3=O)N(C)C3=C2C(=O)CCC3)cc1OCC	-2	4	3	9	39*	1	5
CCOc1cc2c3c(c1)C(C)=CC(C)(C)N3C(=O)C2=O	9	6	2	1	3	7	.
